According to PubChem BioAssay (Tox21):
Records with an inconclusive call do not appear. A call without a number means that no potency is given here. Active and inactive are the calls of the source. Unless noted, calls follow the shape of the dose curve; as a rule, active = well fitted curve in the direction sought with a large enough effect in the repeat runs; inconclusive = weak or mixed curves; inactive = no such curve, though single readings can be large; an effect the other way counts as inactive or inconclusive.

Experiments:
[1] = qHTS assay to identify small molecule antagonists of the glucocorticoid receptor (GR) signaling pathway - cell viability counter screen (AID 720693); settings: GR-bla HeLa viability, CellTiter-Glo luminescence, 18 h, with 5 nM dexamethasone present; series mostly up to 58.5 µM; also: nearly all actives have a fitted effect of over 55% in size
[2] = qHTS assay for identifying genotoxic compounds that show differential cytotoxicity against isogenic chicken DT40 cell lines with known DNA damage response pathways - Rad54/Ku70 mutant cell line (AID 743015); settings: DT40 Rad54/Ku70 mutant viability, CellTiter-Glo, 40 h; series mostly up to 66.8 µM; also: nearly all actives have a fitted effect of over 60% in size; also: potency is read from the fitted curve at half-maximal effect
[3] = qHTS assay to identify small molecule antagonists of the androgen receptor (AR) signaling pathway - cell viability counter screen (AID 743033; also: nearly all actives have a fitted effect of over 45% in size; also: potency is read from the fitted curve at half-maximal effect); settings: AR-bla HEK293 viability, CellTiter-Glo luminescence, 16 h; series mostly up to 58.5 µM
[4] = qHTS assay to identify small molecule antagonists of the androgen receptor (AR) signaling pathway using the MDA cell line - cell viability counter screen (AID 743041; also: nearly all actives have a fitted effect of over 45% in size; also: potency is read from the fitted curve at half-maximal effect); settings: MDA-kb2 viability, CellTiter-Fluor, 16 h, cells co-treated with R1881 androgen agonist; series mostly up to 70.3 µM
How it was run: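 MDA-kb2 AR-luc cells (MMTV-luciferase, AR/GR responsive) treated with compounds plus R1881 agonist for 16 h at 37C. CellTiter-Fluor added at 15.5 h; fluorescence read after 30 min in the same wells.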

[5] = target: Androgen receptor (Homo sapiens) (UniProt P10275); assay: qHTS assay to identify small molecule antagonists of the androgen receptor (AR) signaling pathway (AID 743035; active = well fitted inhibition curve with a large enough effect in the signal ratio in the repeat runs, not every such curve was filed as active; the % refers to the signal ratio); settings: HEK293 AR-UAS-bla, R1881-stimulated, beta-lactamase FRET, 16 h; series mostly up to 58.5 µM
How it was run: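 Beta-lactamase FRET read (2 h RT incubation with LiveBLAzer B/G) following 16 h of compound plus R1881 treatment of AR-UAS-bla HEK293 cells, which had been pre-incubated 4 h at 37C.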

[6] = target: Androgen receptor (Homo sapiens) (UniProt P10275); assay: qHTS assay to identify small molecule agonists of the androgen receptor (AR) signaling pathway (AID 743036; active = well fitted activation curve with a large enough effect in the signal ratio in the repeat runs, with a control signal flat, not every such curve was filed as active; the % refers to the signal ratio; also: potency is read from the fitted curve at half-maximal effect); settings: HEK293 AR-UAS-bla GripTite, beta-lactamase FRET ratio, 16 h; series mostly up to 62.4 µM
How it was run: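 Fluorescence from a beta-lactamase FRET substrate served as read-out in AR-UAS-bla GripTite HEK293 cells. Cells were treated with DMSO-dissolved compounds for 16 h at 37C, then with LiveBLAzer B/G substrate for 2 h at room temperature.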

[7] = target: Androgen receptor (Homo sapiens) (UniProt P10275); assay: qHTS assay to identify small molecule agonists of the androgen receptor (AR) signaling pathway using the MDA cell line (AID 743040; also: nearly all actives have a fitted effect of over 20% in size; also: potency is read from the fitted curve at half-maximal effect); settings: MDA-kb2 AR-luc cells, MMTV luciferase, 16 h; series mostly up to 70.3 µM
How it was run: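 MDA-kb2 breast carcinoma cells carrying MMTV-luciferase (responsive to AR and GR), plated 5 h then treated 16 h with compounds at 37C, 0% CO2. Read-out was ONE-Glo luminescence after 30 min at room temperature.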

[8] = target: Androgen receptor (Homo sapiens) (UniProt P10275); assay: qHTS assay to identify small molecule antagonists of the androgen receptor (AR) signaling pathway using the MDA cell line (AID 743042; also: nearly all actives have a fitted effect of over 55% in size); settings: MDA-kb2 AR-luc, MMTV luciferase, R1881 antagonist, 16 h; series mostly up to 70.3 µM
How it was run: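 MDA-kb2 breast carcinoma cells carrying MMTV-luciferase (AR/GR responsive) were co-treated with compounds and the agonist R1881 for 16 h at 37C. Inhibition read as ONE-Glo luminescence; CellTiter-Fluor fluorescence measured in parallel for cytotoxicity.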

[9] = qHTS assay for identifying genotoxic compounds that show differential cytotoxicity against isogenic chicken DT40 cell lines with known DNA damage response pathways - Rev3 mutant cell line (AID 743014); settings: chicken DT40 Rev3-/- viability, CellTiter-Glo, 40 h; series mostly up to 68.4 µM; also: nearly all actives have a fitted effect of over 55% in size; also: potency is read from the fitted curve at half-maximal effect
[10] = qHTS assay for identifying genotoxic compounds that show differential cytotoxicity against isogenic chicken DT40 cell lines with known DNA damage response pathways - wild type cell line (AID 743012); settings: DT40 wild type chicken cells viability, CellTiter-Glo, 40 h; series mostly up to 68.4 µM; also: nearly all actives have a fitted effect of over 60% in size; also: potency is read from the fitted curve at half-maximal effect
How it was run: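 First, wild type DT40 cells were plated at 300 per well and equilibrated about 0.5 h at 37 C/5% CO2. Next, compounds in DMSO were added and exposure lasted 40 h. Finally, CellTiter-Glo was added for 30 min at room temperature and luminescence recorded.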

Sequence of Androgen receptor (Homo sapiens) (P10275 whole entry, looked up): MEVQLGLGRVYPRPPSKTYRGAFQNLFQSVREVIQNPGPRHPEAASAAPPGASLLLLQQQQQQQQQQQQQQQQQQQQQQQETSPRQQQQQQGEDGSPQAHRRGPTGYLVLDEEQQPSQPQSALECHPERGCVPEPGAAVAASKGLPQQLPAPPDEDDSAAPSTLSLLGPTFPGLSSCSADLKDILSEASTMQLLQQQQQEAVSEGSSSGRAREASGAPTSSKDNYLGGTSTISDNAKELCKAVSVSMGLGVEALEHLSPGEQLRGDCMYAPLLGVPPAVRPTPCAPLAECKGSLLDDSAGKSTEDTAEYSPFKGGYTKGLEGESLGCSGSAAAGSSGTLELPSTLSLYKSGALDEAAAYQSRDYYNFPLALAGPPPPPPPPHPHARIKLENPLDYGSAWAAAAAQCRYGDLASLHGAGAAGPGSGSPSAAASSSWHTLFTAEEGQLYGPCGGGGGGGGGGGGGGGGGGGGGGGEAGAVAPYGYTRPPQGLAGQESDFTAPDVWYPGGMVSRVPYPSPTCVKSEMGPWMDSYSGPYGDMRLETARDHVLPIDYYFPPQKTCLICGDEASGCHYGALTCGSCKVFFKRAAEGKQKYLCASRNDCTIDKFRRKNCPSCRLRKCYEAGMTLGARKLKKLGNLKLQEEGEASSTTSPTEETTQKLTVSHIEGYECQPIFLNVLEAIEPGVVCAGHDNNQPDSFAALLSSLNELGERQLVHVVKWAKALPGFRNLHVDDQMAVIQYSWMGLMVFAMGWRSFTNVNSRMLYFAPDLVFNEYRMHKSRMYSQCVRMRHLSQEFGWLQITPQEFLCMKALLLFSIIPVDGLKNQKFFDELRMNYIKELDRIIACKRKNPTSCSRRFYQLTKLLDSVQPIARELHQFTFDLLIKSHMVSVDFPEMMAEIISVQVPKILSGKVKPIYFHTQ

What does the source list for `COc1cc2c(cc1OC)CC(=O)N(CCCN(C)C[C@H]1Cc3cc(OC)c(OC)cc31)CC2`?
Potency [1]: inactive; Potency [2]: 9.44 µM (active); Potency [3]: inactive; Potency [4]: inactive

For `C[N+](C)(CCCCCC[N+](C)(C)C1c2ccccc2-c2ccccc21)C1c2ccccc2-c2ccccc21`, which Potency [1] is on record?
The Potency was “inactive”.

And the Potency [3]?
Its Potency is “inactive”.

What about the Potency [4] of the same compound?
The Potency was “inactive”.

With `CNC(=O)[C@H](Cc1c[nH]c2ccccc12)NC(=O)[C@@H](CC(=O)NO)CC(C)C` as the compound, how does the Potency [1] read?
The Potency was “inactive”.

And the Potency [2]?
Its Potency is 33.5 µM (active).

What about the Potency [3] of the same compound?
The Potency was “inactive”.

And the Potency [4]?
Its Potency is “inactive”.

Which results are given for `C[C@@H]1C[C@H]2C3C[C@H](F)C4=CC(=O)C=CC4(C)[C@@]3(F)[C@@H](O)CC2(C)[C@@]1(O)C(=O)COC(=O)C(C)(C)C` (stereo not given in full)?
Potency [1]: inactive; Potency [3]: inactive; Potency [5]: inactive; Potency [6]: 0.0601 µM (active); Potency [7]: 0.0047 µM (active); Potency [4]: inactive; Potency [8]: inactive

With `CC(C)N=c1cc2n(-c3ccc(Cl)cc3)c3ccccc3nc-2cc1Nc1ccc(Cl)cc1` as the compound, how does the Potency [9] read?
Its Potency is 11.4 µM (active).

And the Potency [2]?
Its Potency is 12.7 µM (active).

What about the Potency [3] of the same compound?
The Potency was “inactive”.

With `CC(CN(C)C)CN1c2ccccc2Sc2ccc(C(F)(F)F)cc21` (stereo not given) as the compound, how does the Potency [10] read?
Its Potency is 5.96 µM (active).

And the Potency [9]?
The Potency was 7.5 µM (active).

And the Potency [2]?
The Potency was 9.44 µM (active).

And the Potency [3]?
Its Potency is “inactive”.

What about the Potency [4] of the same compound?
The Potency was “inactive”.

What does the source list for `Cc1nnc(C(C)C)n1C1C[C@H]2CC[C@@H](C1)N2CC[C@H](NC(=O)C1CCC(F)(F)CC1)c1ccccc1` (stereo not given in full)?
Potency [10]: inactive; Potency [9]: inactive; Potency [2]: inactive; Potency [3]: inactive; Potency [4]: inactive

For `C[C@H](/C=C/[C@H](C)C(C)(C)O)[C@H]1CC[C@H]2/C(=C/C=C3C[C@@H](O)C[C@H](O)C3)CCC[C@]12C`, which Potency [10] is on record?
The Potency was “inactive”.

And the Potency [2]?
Its Potency is “inactive”.

And the Potency [3]?
Its Potency is “inactive”.

And the Potency [4]?
Its Potency is “inactive”.

For `CO[C@H]1C=CO[C@@]2(C)Oc3c(C)c(O)c4c(O)c(c(/C=N/N5CCN(C6CCCC6)CC5)c(O)c4c3C2=O)NC(=O)/C(C)=C\C=C[C@H](C)[C@H](O)[C@@H](C)[C@@H](O)[C@@H](C)[C@H](OC(C)=O)[C@@H]1C`, which Potency [10] is on record?
The Potency was 3.35 µM (active).

What about the Potency [9] of the same compound?
The Potency was 8.41 µM (active).

What about the Potency [2] of the same compound?
Its Potency is 4.22 µM (active).

And the Potency [3]?
The Potency was “inactive”.

And the Potency [4]?
The Potency was 23.7 µM (active).

Which results are given for `Nc1ncnc2c1ncn2[C@@H]1O[C@H](COP(=O)(O)OP(=O)(O)OP(=O)(O)O)[C@@H](O)[C@H]1O`?
Potency [10]: inactive; Potency [9]: inactive; Potency [2]: inactive; Potency [3]: inactive; Potency [4]: inactive

Which Potency [10] does the source give for `CCN(CC)CCOc1ccc(-c2nc3cc(Cl)ccc3s2)cc1` here?
The Potency was 0.944 µM (active).

What about the Potency [9] of the same compound?
The Potency was 1.06 µM (active).

And the Potency [2]?
Its Potency is 1.06 µM (active).

And the Potency [3]?
The Potency was 23.9 µM (active).

With `CC(C)[C@@H](N)C(=O)O` as the compound, how does the Potency [10] read?
Its Potency is “inactive”.

And the Potency [2]?
Its Potency is “inactive”.

And the Potency [3]?
Its Potency is “inactive”.

What about the Potency [4] of the same compound?
The Potency was “inactive”.

With `OCC(S)CS` (stereo not given) as the compound, how does the Potency [10] read?
The Potency was 16.8 µM (active).

What about the Potency [9] of the same compound?
The Potency was 18.8 µM (active).

And the Potency [2]?
The Potency was 8.41 µM (active).

And the Potency [3]?
Its Potency is “inactive”.

What about the Potency [5] of the same compound?
The Potency was “inactive”.

What about the Potency [7] of the same compound?
The Potency was “inactive”.

Which Potency [10] does the source give for `C#C[C@]1(O)CC[C@H]2[C@@H]3CCC4=CCCC[C@@H]4[C@H]3C(=C)C[C@@]21CC` here?
The Potency was 13.3 µM (active).

What about the Potency [9] of the same compound?
The Potency was 15 µM (active).

And the Potency [2]?
The Potency was 21.1 µM (active).

And the Potency [3]?
The Potency was “inactive”.

What about the Potency [4] of the same compound?
Its Potency is “inactive”.

With `C=C1C(=C/C=C2\CCC[C@]3(C)[C@@H]([C@H](C)/C=C/[C@H](C)C(C)C)CC[C@@H]23)C[C@@H](O)C[C@@H]1O` as the compound, how does the Potency [10] read?
Its Potency is 13.3 µM (active).

And the Potency [9]?
Its Potency is 21.1 µM (active).

And the Potency [2]?
The Potency was 16.8 µM (active).

What about the Potency [6] of the same compound?
The Potency was “inactive”.

And the Potency [7]?
Its Potency is “inactive”.

What about the Potency [4] of the same compound?
The Potency was “inactive”.

Which Potency [10] does the source give for `CCOc1ccc(N=Nc2ccc(N)cc2N)cc1` here?
The Potency was 23.7 µM (active).

And the Potency [2]?
The Potency was 21.1 µM (active).

What about the Potency [3] of the same compound?
The Potency was “inactive”.

What about the Potency [7] of the same compound?
The Potency was 0.473 µM (active).

And the Potency [4]?
The Potency was 15 µM (active).

And the Potency [8]?
The Potency was “inactive”.

Which results are given for `CCc1ccc2c(c1)N(CC(C)CN(C)C)c1ccccc1S2` (stereo not given)?
Potency [10]: 6.68 µM (active); Potency [9]: 5.31 µM (active); Potency [2]: 8.41 µM (active)

What does the source list for `CN(C)C(=O)CCSC(SCCC(=O)O)c1cccc(/C=C/c2ccc3ccc(Cl)cc3n2)c1` (stereo not given)?
Potency [3]: inactive; Potency [7]: inactive; Potency [8]: inactive

What does the source list for `COc1cc(/C=C/C(=O)N2CCN(CC(=O)N3CCCC3)CC2)cc(OC)c1OC`?
Potency [10]: inactive; Potency [2]: inactive; Potency [3]: inactive; Potency [5]: inactive; Potency [6]: inactive; Potency [7]: inactive; Potency [4]: inactive; Potency [8]: inactive

With `C=C1/C(=C\C=C2/CCC[C@]3(C)[C@@H]([C@H](C)OCCC(C)(C)O)CC[C@@H]23)C[C@@H](O)C[C@@H]1O` as the compound, how does the Potency [10] read?
The Potency was 8.41 µM (active).

What about the Potency [9] of the same compound?
Its Potency is 13.3 µM (active).

And the Potency [2]?
The Potency was 13.3 µM (active).

What about the Potency [3] of the same compound?
The Potency was “inactive”.

And the Potency [4]?
The Potency was “inactive”.
